According to PubChem BioAssay AID1645883 (National Center for Advancing Translational Sciences (NCATS), 2021):
Values joined by “and” are separate entries in the source; they are usually repeats but may differ in a detail not shown here. Equal values may be shown once. Among all 16,000 compounds or so, about 160 (1%) were called active. Another 8% or so got no clear call; they are omitted. Calls come from the whole dose curve; as a rule, active = well fitted activation curve with a large enough effect; inconclusive = small, poorly fitted or top-dose-only effect; inactive = no such curve, though single readings can be large or run the other way. Shown is part of a subset that was picked to be rich in actives.

Biological target: Rap guanine nucleotide exchange factor 3 (Homo sapiens) (UniProt O95398)
Sequence (O95398 whole entry, looked up): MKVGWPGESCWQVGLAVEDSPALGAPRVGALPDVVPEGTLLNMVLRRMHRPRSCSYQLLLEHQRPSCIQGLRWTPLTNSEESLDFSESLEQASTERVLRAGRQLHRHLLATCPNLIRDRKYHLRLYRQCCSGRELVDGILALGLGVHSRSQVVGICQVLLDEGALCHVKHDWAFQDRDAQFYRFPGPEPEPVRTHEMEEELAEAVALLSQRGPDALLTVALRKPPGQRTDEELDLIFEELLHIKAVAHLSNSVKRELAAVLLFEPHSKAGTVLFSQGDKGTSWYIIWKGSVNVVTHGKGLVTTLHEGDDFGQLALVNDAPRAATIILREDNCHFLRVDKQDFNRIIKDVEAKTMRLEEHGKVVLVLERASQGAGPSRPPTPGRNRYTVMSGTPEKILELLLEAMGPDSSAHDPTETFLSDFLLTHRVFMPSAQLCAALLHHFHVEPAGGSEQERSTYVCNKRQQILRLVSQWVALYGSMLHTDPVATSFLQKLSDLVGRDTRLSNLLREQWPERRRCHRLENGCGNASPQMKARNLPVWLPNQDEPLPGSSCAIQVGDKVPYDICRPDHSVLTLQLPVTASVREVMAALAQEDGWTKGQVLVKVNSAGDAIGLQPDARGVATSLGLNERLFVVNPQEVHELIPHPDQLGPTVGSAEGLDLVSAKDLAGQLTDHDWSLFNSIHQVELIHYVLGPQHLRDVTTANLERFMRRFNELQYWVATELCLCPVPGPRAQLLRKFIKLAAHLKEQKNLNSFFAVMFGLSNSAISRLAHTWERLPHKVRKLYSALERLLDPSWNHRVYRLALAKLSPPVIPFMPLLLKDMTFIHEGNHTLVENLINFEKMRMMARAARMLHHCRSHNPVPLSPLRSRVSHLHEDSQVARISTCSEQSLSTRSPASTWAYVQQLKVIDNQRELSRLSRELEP
Assay: Validation qHTS for agonist of cAMP-regulated guanine nucleotide exchange factor 3 (EPAC1); note: nearly all actives have a fitted effect of over 70% in size
Settings: EPAC1 Rap1b BODIPY-GDP exchange, fluorescence; max response: stronger effect = higher value, percent of cAMP control response
Description: Assay Provider (PI): Xiaodong Cheng Ph.D.
The University of Texas Medical Branch, […], TX
In multi-cellular eukaryotic organisms, the effects of cAMP are transduced by two ubiquitously-expressed intracellular cAMP receptors, the classic protein kinase A/cAMP-dependent protein kinase (PKA/cAPK) and the more recently discovered exchange protein directly activated by cAMP/cAMP-regulated guanine nucleotide exchange factor (EPAC/cAMP-GEF). Both PKA and EPAC are ubiquitously expressed in all tissues, and an increase in intracellular cAMP levels will lead to the activation of both PKA and EPAC. Therefore, careful dissections of the individual role and relative contribution of EPAC and PKA within the overall cAMP signaling in various model systems are critical for further elucidating the mechanism of cAMP signaling. To date no EPAC-specific antagonists and agonist, as well as isoform-specific agonists have been reported, and developing EPAC-specific pharmacological probes to determine the physiological functions that EPAC play in the overall cAMP-mediated signaling remains a major challenge within the research field. Furthermore, identified regulators of EPAC may lead to new mechanism-based therapeutic strategies specifically targeting the EPAC / cAMP-signaling components as EPAC has been implicated to play important roles in major human pathological conditions such as diabetes, heart disease, and cancer.
This qHTS will be used to screen the Molecular Libraries Small Molecule Repository (MLSMR) as a concentration-titration series using the NCGC unique quantitative screening (qHTS) platform to find activators for EPAC1. In addition, this assay will also be used as a counterscreen for the EPAC2 qHTS. This fluorescent based assay is developed and validated for EPAC1 that measures exchange using EPAC effector Rap1 complex with BODIPY-GDP, a GDP analog with a tethered fluorophores. Activators are identified by monitoring the change in fluorescence signal as the exchanged free BODIPY-GDP has a reduced fluorescence compared to Rap1-bound BODIPY-GDP. Increase in signal (activation) is the desired outcome for the EPAC1 agonist while no activity in this assay is desired for the EPAC2 agonist counterscreen.
[1] de Rooij, J., Zwartkruis, F. J., Verheijen, M. H., Cool, R. H., Nijman, S. M., Wittinghofer, A., and Bos, J.L. (1998) Nature 396, 474-477.
Briefly, three uL of reagents (100 nM EPAC1, 250 nM RAP1B-BODIPY-GDP, 50 uM GDP) were dispensed into a 1536-well Greiner black solid-bottom medium binding assay plate. Controls and test compounds (23 nL) were transferred to the plate via a Kalypsys pin tool equipped with a 1536-pin array. The plates were centrifuged at 1,000 rpm for 15 seconds followed by 5 minute incubation at room temperature. The assay plates were read at 5 minute intervals for 30 minutes in the ViewLux plate reader using 480nm excitation and 540nm emission filters. The results were normalized to the agonist positive control of 6.5 mM cAMP.
% is set by controls: 0 for no effect and ±100 for the full control effect; potency is the fitted concentration of half-maximal effect.

Structure (SMILES) | max response | Potency
CCS(=O)(=O)Nc1cc(C(=O)N2C[C@@H](C)O[C@@H](C)C2)c2c(c1)nc(-c1ccccc1)n2C | 19.2% (inactive) | –
Cc1cnc(C(=O)N2CCOc3ccc(CN4CCCC(C(=O)c5cccnc5)C4)cc3C2)[nH]1 (configuration not stated) | -8.53% (inactive) | –
CCOC(=O)C[C@H]1c2ccc(C(F)(F)F)cc2S(=O)(=O)N1c1ccccc1 | -85% (inactive) | –
CC(C)C(=O)NC(C)c1nnc2n1CCN(Cc1cccc3ncccc13)CC2 (configuration not stated) | -0.781% (inactive) | –
COc1cccc(Cn2c(=O)cnc3cncnc32)c1 | -1.3% (inactive) | –
CC1(C)[C@H](O[C@H]2O[C@H](C(=O)O)[C@@H](O)[C@H](O)[C@H]2O[C@@H]2O[C@H](C(=O)O)[C@@H](O)[C@H](O)[C@H]2O)CC[C@@]2(C)[C@H]1CC[C@]1(C)[C@H]2C(=O)C=C2[C@H]3C[C@@](C)(C(=O)O)CC[C@]3(C)CC[C@]21C | 5.45% (inactive) | –
Cc1cc(C(=O)NCC2Cc3cccc(-c4cncnc4)c3O2)c(C)o1 (configuration not stated) | 3.15% (inactive) | –
Cc1cn(C2OC[C@@H](O)[C@@H]2CO)c(=O)[nH]c1=O (some centres not stated) | -10% (inactive) | –
Oc1ccc2c(c1)OCC1c3cc4c(cc3OC21)OCO4 (configuration not stated) | 5.11% (inactive) | –
CCCN(C/C=C\I)[C@@H]1CCc2cccc(O)c2C1 | -15.6% (inactive) | –
CN(C)C(=O)[C@@H]1C[C@@H](Sc2nc3ccccc3[nH]2)CN1Cc1ccc(Cl)cc1 | 0.834% (inactive) | –
COCCNc1ccnc(-c2cccc(NS(C)(=O)=O)c2)n1 | -9.71% (inactive) | –
COC(=O)[C@@H]1C[C@H](NC(=O)c2ccccc2C(F)(F)F)CN1Cc1cccc(O)c1 | -10.1% (inactive) | –
CN1CCC2(CC1)CCN(S(=O)(=O)c1ccccc1)CC2 | 2.56% (inactive) | –
O=C(c1ccc(F)cc1)C1CCN(CCCCc2ccccc2)CC1 | -5.39% (inactive) | –
Cn1c(=O)c(CCc2ccccc2)nc2cnc(Nc3ccccc3)nc21 | -11% (inactive) | –
COC(C)C(C(=O)OCC1=CCN2CC[C@H](O)[C@@H]12)C(C)C (some centres not stated) | 5.22% (inactive) | –
CC(=O)N1CCC2(CC1)CCN(c1ccncc1)CC2 | -44.5% (inactive) | –
O=P(O)(O)OC[C@H](O)CO | -11.2% (inactive) | –
COc1ccc(Oc2ncc3nc(-c4ccc(F)cc4)c(=O)n(C)c3n2)cc1 | -48.7% (inactive) | –
CC(=O)Nc1ccccc1-c1nc(CNC(=O)c2ccc(Cl)cc2)c(C)o1 | -0.968% (inactive) | –

Structure (SMILES) | max response | Potency
CC(Oc1ccccc1)C(=O)N[C@@H]1C(=O)N2[C@@H]1SC(C)(C)[C@@H]2C(=O)O (some centres not stated) | -0.674% (inactive) | –
CCC1CN(CCNC(=O)c2cccnc2C)Cc2cc(OC)ccc2O1 (configuration not stated) | 1.97% (inactive) | –
c1ccc2c(Nc3ccncc3)nc(-c3ccc4c(c3)OCO4)nc2c1 | 10.9% (inactive) | –
CCOC(=O)Cc1cccc(-c2cc(CCCCCCc3ccc(O[C@H]4O[C@H](COC(C)=O)[C@@H](OC(C)=O)[C@H](OC(C)=O)[C@@H]4OC(C)=O)c(-c4cccc(CC(=O)OCC)c4)c3)ccc2O[C@H]2O[C@H](COC(C)=O)[C@@H](OC(C)=O)[C@H](OC(C)=O)[C@@H]2OC(C)=O)c1 | -9.09% (inactive) | –
Clc1ccccc1-c1cc(NCCN2CCOCC2)ncn1 | -6.13% (inactive) | –
COC(=O)N1CCC[C@@]2(CCN(C(=O)NC(C)C)C2)C1 | -60.9% (inactive) | –
CCCc1nc2c(C)cc(-c3nc4ccccc4n3C)cc2n1Cc1ccc(-c2ccccc2C(=O)O)cc1 | -43.1% (inactive) | –
COCCNc1ncnc2ccc(-c3cccnc3)cc12 | -29.2% (inactive) | –
O=C1NS(=O)(=O)c2ccccc21 | -6.7% (inactive) and 22.2% (inactive) | –
COc1cc2c(cc1OC)[C@@H](Cc1cc(OC)c(OC)c(OC)c1)[N+](C)(CCCOC(=O)CC/C=C/CCC(=O)OCCC[N+]1(C)CCc3cc(OC)c(OC)cc3[C@H]1Cc1cc(OC)c(OC)c(OC)c1)CC2 (some centres not stated) | -11.5% (inactive) and 6.58% (inactive) | –
N[C@H](C(=O)O)c1ccc(C(=O)O)c(O)c1 | -1.36% (inactive) and -12.7% (inactive) | –
CS(=O)(=O)N1CCC2(CCN(c3ccncc3)CC2)CC1 | -40.6% (inactive) | –
COc1ccc(CN2CCOc3c(cc(-c4ncc(C(F)(F)F)cc4Cl)cc3OCC3CCCO3)C2)c(O)c1 (configuration not stated) | -26% (inactive) | –
Cn1cccc1C(=O)N1CCC2(CC1)CN(c1cccc(-c3ccccc3)c1)C2 | – | 112 µM (active)
O=C(NCCN1CCOCC1)c1cnn(-c2nccc(-c3cccs3)n2)c1C1CC1 | -10.9% (inactive) | –
COc1cccc(-c2nc(Nc3ccncc3)c3ccccc3n2)c1 | – | 100 µM (active)
C=CC(C1=CC(=O)C=CC1=O)c1ccc(O)cc1 (configuration not stated) | 3.74% (inactive) | –
CC(=O)OCC(=O)[C@@]1(O)CCC2C3CCC4=CC(=O)CC[C@@]4(C)[C@]3(F)C(O)C[C@]21C (some centres not stated) | -5.21% (inactive) | –
c1ccc2nc(C3=NCCN3)cnc2c1 | 0.273% (inactive) | –
Cc1cc(-c2ccnc(-n3ncc(C(=O)NC(C)(C)CO)c3C3CC3)n2)c(C)s1 | 5.17% (inactive) | –
O=C(c1cnccn1)N1CCC2(CCCN(Cc3ccccc3)C2)CC1 | -21.3% (inactive) | –

Structure (SMILES) | max response | Potency
O=C(c1csnn1)N1CCC[C@@]2(CCN(c3cccc(-c4ccccc4)c3)C2)C1 | -63.8% (inactive) | –
O=c1c(O)c(-c2ccc(O)cc2)oc2ccccc12 | -32.1% (inactive) | –
CC1=C(/C=C/C(C)=C/C=C/C(C)=C/C=C/C=C(C)/C=C/C=C(C)/C=C/C2=C(C)CCCC2(C)C)C(C)(C)CCC1 | -9% (inactive) | –
COc1cc2c(cc1OC)CC(=O)N(CCCN(C)C[C@H]1Cc3cc(OC)c(OC)cc31)CC2 | 1.48% (inactive) | –
O=c1c(-c2cc(F)cc(F)c2)nc2cnc(Oc3ccccc3)nc2n1C[C@H]1CCCO1 | -26.8% (inactive) | –
NC(=O)c1sc(-c2ccsc2)cc1N | -9.78% (inactive) | –
C[C@H]1C[C@H]2[C@@H]3CCC4=CC(=O)C=C[C@]4(C)[C@@H]3C(=O)C[C@]2(C)[C@@]1(O)C(=O)CO | 0.445% (inactive) | –
CN(Cc1cccc2ncccc12)C(=O)c1cnn(-c2nccc(-c3ccccc3F)n2)c1C1CC1 | -28.3% (inactive) | –
O=C(O)CCCCCCCCc1cn(CN2C(=O)c3ccccc3C2=O)nn1 | 12.5% (inactive) | –
CCc1nc2cc(C(=O)NCC3CCS(=O)(=O)C3)cc(NC(=O)c3ccccc3OC)c2n1C (configuration not stated) | -13.5% (inactive) | –
CCN(Cc1ccncc1)C(=O)[C@@H](CO)c1ccccc1 | 7.04% (inactive) | –
O=C(CCN1Cc2ccccc2OC(c2ccccc2)C1)N[C@@H]1CS(=O)(=O)C[C@H]1O (some centres not stated) | 0.897% (inactive) | –
O=C1CCN(CCc2ccccc2)CCN1CCOc1ccccc1 | 21.5% (inactive) | –
CC1(C)[C@@H]2CC[C@@]1(C)[C@H](OC(=O)CSC#N)C2 | -10.5% (inactive) | –
Oc1ccc(Cl)c2c1CCC2 | -17.9% (inactive) | –
O=c1cc(-c2ccc(O)c(O)c2)oc2cccc(O)c12 | 8.34% (inactive) | –
CC(C)C1=CC2=CC[C@@H]3[C@](C)(CO)CCC[C@]3(C)C2CC1 (some centres not stated) | -8.55% (inactive) | –
Cc1cc[n+](C2CCCCC2)cc1 | -16.9% (inactive) | –
C=C1C(=C/C=C2\CCC[C@]3(C)[C@@H]([C@H](C)CCCC(C)(C)O)CC[C@@H]23)C[C@@H](O)C[C@@H]1O | -16.6% (inactive) | –
Cc1[nH]c2c(C(=O)NCC3Cc4cccc(-c5cccnc5)c4O3)cccc2c1C (configuration not stated) | 19.3% (inactive) | –
O=C(O)CCc1cccnc1 | -31.6% (inactive) | –

Structure (SMILES) | max response | Potency
C=C1C(=O)C23C(O)C1CCC2[C@]12COC3(O)C(O)C1C(C)(C)CC[C@H]2O (some centres not stated) | -116% (inactive) | –
CCC1CN(CCNC(=O)c2ccsc2)Cc2cc(OC)ccc2O1 (configuration not stated) | 4.39% (inactive) | –
c1ccc2c(Nc3ccncc3)nc(-c3ccoc3)nc2c1 | -4.89% (inactive) | –
COc1ccc(C)cc1N1C(=O)[C@@H]2C[C@H]1CN2Cc1cccc(OC)c1O | -2.66% (inactive) | –
CC(C)NC(=O)N1CCC2(CC1)CCN(C(=O)c1cccn1C)CC2 | -49.6% (inactive) | –
COc1ccc(CNc2ncncc2-c2ccccc2C)c(OC)c1 | -35% (inactive) | –
Cc1cccc(C)c1NC(=O)NC1=CCCN1C | -23.6% (inactive) | –
O=C(OCCN1CCOCC1)C1(c2ccccc2)CCCCC1 | 0.319% (inactive) and -0.482% (inactive) and -4.96% (inactive) | –
COC(=O)c1ccccc1C(=O)NCc1nc(N2CCCC2)c2cccc(C)c2n1 | -26.9% (inactive) | –
COc1cc2[nH]c(C)c(CCN3CCN(c4ccccc4)CC3)c2cc1OC | 5.71% (inactive) | –
COCC(=O)N1CCC2(CCCN(c3ccccc3)C2)CC1 | -14.6% (inactive) | –
COc1ccc(CCNc2ncnc3sc(C(=O)N4CCCC4)c(C)c23)cc1OC | -3.63% (inactive) | –
COc1cc(=O)n2c(c1C(=O)N(C)Cc1nccs1)CCN(Cc1ccc(Cl)cc1)CC2 | -7.19% (inactive) | –
COC(=O)c1ccccc1-c1cc(C)cc2c1OC(CNC(=O)C1CCOC1)C2 (configuration not stated) | 15.3% (inactive) | –
CC(O)(COc1ccccc1)c1ccc2c(c1)CN(Cc1cn[nH]c1-c1ccc(F)cc1)CCO2 (configuration not stated) | 6.27% (inactive) | –
CNc1nc(-c2ccccc2OC)nc2ccccc12 | 24.4% (inactive) | –
O=c1c(CCc2ccccc2)nc2cncnc2n1C1CC1 | 26% (inactive) | –
CC1(C)S[C@@H]2[C@H](N=CN3CCCCCC3)C(=O)N2[C@H]1C(=O)O | -11.7% (inactive) | –
CN1CC(O)c2cc(N=NC(N)=O)c(O)cc21 (configuration not stated) | -6.9% (inactive) | –
